LEDGF integ inh = blocks HIV-1 LEDGF/p75-dependent DNA integration | TR-FRET IN-LEDGF/p75 DNA integration, Eu/Cy5 | inhibition, % at 3.7 µM | actives 0.64% (n = 370,000);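 active = inhibition above the screen-wide mean plus 3 SD, cut at about 13% in these data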;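 also: signal is the Cy5 over europium emission ratio at 671 and 618 nm; 0% = plate median of compound wells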
MBD2 DNA inh = blocks human MBD2 binding to methylated DNA; Q9UBB5; inhibition, % at 4.4 µM; actives 0.31% (n = 370,000); TR-FRET, MBD2 binding to methylated oligonucleotide; AID 686964; in the data active = inhibition above about 13%
PRMT1 inh = blocks human protein arginine methyltransferase 1. Q99873. actives 1.3% (n = 370,000). inhibition, % at 2.79 µM. AID 652257. recombinant PRMT1, activity-based probe fluorescence polarization;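 active = inhibition above about 21% made by adding two undisclosed values, limit read from the data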
UHRF1 binding = UHRF1 methyl-DNA binding inhibition; Q96T88; UHRF1 binding to methylated oligo, TR-FRET; inhibition, % at 4.4 µM; actives 0.75% (n = 370,000); in the data active = inhibition above about 21%;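 also: UHRF1 SRA domain binding a hemimethylated CpG hairpin DNA probe; 0% = median of test compound wells and 100% = reference inhibitor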
ABHD5 PLIN5 PPI = inhibitors of human ABHD5-perilipin-5 interaction; Split G. princeps luciferase complementation, luminescence, 4 h; inhibition, % at 4 µM; actives 0.78% (n = 360,000);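 active = inhibition above the mean inhibition across every tested compound plus 3 SD, cut at about 22% in these data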;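 also: 0% = DMSO only wells and the 100% control is not disclosed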
Target sequence (Q00G26 whole entry, looked up): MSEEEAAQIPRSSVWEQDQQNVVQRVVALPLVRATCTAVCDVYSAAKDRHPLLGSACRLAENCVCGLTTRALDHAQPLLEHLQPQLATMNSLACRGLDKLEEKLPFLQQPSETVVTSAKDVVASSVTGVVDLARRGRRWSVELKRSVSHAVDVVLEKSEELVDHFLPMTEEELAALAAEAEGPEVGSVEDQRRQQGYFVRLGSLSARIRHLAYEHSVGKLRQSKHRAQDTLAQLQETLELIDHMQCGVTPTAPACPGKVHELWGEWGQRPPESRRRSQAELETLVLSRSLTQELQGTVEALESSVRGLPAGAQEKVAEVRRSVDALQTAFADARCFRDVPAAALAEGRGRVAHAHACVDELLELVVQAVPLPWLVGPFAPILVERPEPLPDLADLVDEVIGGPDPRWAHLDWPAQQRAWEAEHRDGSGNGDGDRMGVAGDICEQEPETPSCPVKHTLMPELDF
Target sequence (Q8WTS1 whole entry, looked up): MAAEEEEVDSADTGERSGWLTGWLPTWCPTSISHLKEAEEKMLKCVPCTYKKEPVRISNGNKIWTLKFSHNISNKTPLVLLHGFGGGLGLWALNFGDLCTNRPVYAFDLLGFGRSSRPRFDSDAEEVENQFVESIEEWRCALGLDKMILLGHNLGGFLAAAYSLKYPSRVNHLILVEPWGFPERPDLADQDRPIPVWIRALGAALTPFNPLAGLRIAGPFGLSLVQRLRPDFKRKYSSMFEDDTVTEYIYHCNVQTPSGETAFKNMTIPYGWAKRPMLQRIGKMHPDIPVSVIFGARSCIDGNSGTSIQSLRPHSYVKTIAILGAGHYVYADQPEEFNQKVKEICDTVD
rCAG RNA binder = binds r(CAG) RNA repeats; r(CAG) RNA repeat, TO-PRO-1 dye displacement fluorescence; inhibition, % at 3 µM; actives 1.3% (n = 370,000); AID 651821;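 active = inhibition above the plate cutoff, the mean of all test compounds on that plate plus 3 SD, cut at about 35% in these data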;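 also: 0% = DMSO alone and 100% = 100 µM mitoxantrone as full dye displacement; higher means more dye released from RNA so lower well fluorescence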
PRMT1 inh conf = PRMT1 (human) inhibition, FP confirmation; shares compounds with PRMT1 inh; recombinant His-PRMT1, activity-based probe fluorescence polarization; inhibition, % at 2.79 µM; actives 42% (n = 3,300); AID 687036;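 active = mean inhibition across replicates above the hit cutoff derived for the earlier primary screen, cut at about 22% in these data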
Numbers without * were called inactive. Sampled rows, rich in hits. Any-hit rate of the full collection: about 4.1%.

Screening COC(=O)c1c(NC(=O)CN2C(=O)C(=O)N(CC(C)C)C2=O)sc2c1CCCCC2 returned LEDGF integ inh 1.1, MBD2 DNA inh -6.3, PRMT1 inh 57.8*, UHRF1 binding 2.4, ABHD5 PLIN5 PPI -8.1, rCAG RNA binder 8.3 and PRMT1 inh conf 8.4.
`CCOC(=O)c1ccc(NC(=S)N2CCSC2c2ccc(OC)cc2)cc1` (centres undefined) gave LEDGF integ inh -1.2, MBD2 DNA inh -0.3, PRMT1 inh 88.0*, UHRF1 binding 2.1, ABHD5 PLIN5 PPI -30.0, rCAG RNA binder 3.1 and PRMT1 inh conf 4.2.
For CC(=O)Nc1ccc(S(=O)(=O)NCC(=O)NNC(=O)c2csc(N3CCOCC3)n2)cc1 the results were LEDGF integ inh -2.9, MBD2 DNA inh 1.5, PRMT1 inh 52.3*, UHRF1 binding 2.4, ABHD5 PLIN5 PPI -2.0, rCAG RNA binder 5.5 and PRMT1 inh conf 13.8.
For CCOc1ccc(C(=O)CSc2nnc(SCc3ccc(Cl)cc3)s2)cc1 the results were LEDGF integ inh -1.7, MBD2 DNA inh 2.7, PRMT1 inh 0.0, UHRF1 binding 3.5 and rCAG RNA binder 4.3.
COc1ccc(NC(=O)CSc2nnnn2C2CC2)cc1S(=O)(=O)N1CCOCC1 was read as LEDGF integ inh 2.6, MBD2 DNA inh -1.5, PRMT1 inh 38.0*, UHRF1 binding -4.2, ABHD5 PLIN5 PPI -1.8, rCAG RNA binder 8.3 and PRMT1 inh conf -1.9.
`O=C(CC1CCCC1)Nc1cc(S(=O)(=O)N2CCOCC2)ccc1O` gave LEDGF integ inh 2.7, MBD2 DNA inh -2.0, PRMT1 inh 3.7, UHRF1 binding 1.3, ABHD5 PLIN5 PPI -6.0 and rCAG RNA binder 1.5.
`CC1(C)Oc2ccc(C(=O)NCCCN3CCCC3)cc2NC1=O` gave LEDGF integ inh 5.5, MBD2 DNA inh -5.5, PRMT1 inh -2.6, UHRF1 binding -1.9 and rCAG RNA binder 3.5.
`N=C1/C(=C/c2coc3ccccc3c2=O)C(=O)N=C2SC(c3ccco3)=NN12` gave ABHD5 PLIN5 PPI 12.8.
CCCOc1ccc(N2C(=O)CC(N3CCCC(C(=O)N4CCCC4)C3)C2=O)cc1 (centres undefined) was read as LEDGF integ inh -2.1, MBD2 DNA inh 0.4, PRMT1 inh 39.0*, UHRF1 binding -1.1, ABHD5 PLIN5 PPI 4.0, rCAG RNA binder 1.2 and PRMT1 inh conf 6.5.
Screening COc1ccc(C2SCCN2C(=S)Nc2ccc(F)cc2)cc1 (centres undefined) returned LEDGF integ inh 0.0, MBD2 DNA inh -0.2, PRMT1 inh 57.8*, UHRF1 binding 2.4, ABHD5 PLIN5 PPI -23.1, rCAG RNA binder -0.4 and PRMT1 inh conf 1.8.
For CC(C)CNc1cccc2c1S(=O)(=O)N(Cc1cccc(F)c1)[C@@H](C)[C@H](c1ccccc1)O2 the results were LEDGF integ inh -4.9, MBD2 DNA inh -4.2, PRMT1 inh -2.2, UHRF1 binding -3.9 and rCAG RNA binder 3.1.
O=C1CC(N2CCOCC2)C(=O)N1c1ccc(Cl)cc1 (centres undefined) was read as LEDGF integ inh -1.7, MBD2 DNA inh -2.9, PRMT1 inh 3.1, UHRF1 binding 16.5, ABHD5 PLIN5 PPI 4.2 and rCAG RNA binder 1.8.
`CCOC(=O)C1=CCC(c2ccccc2)N(S(C)(=O)=O)C1` (centres undefined) gave LEDGF integ inh 4.1, MBD2 DNA inh -1.5, PRMT1 inh -6.3, UHRF1 binding -0.1 and rCAG RNA binder 2.6.
For COc1ccc(CC(N)c2csc(NC(=O)Nc3cc(OC)ccc3OC)n2)cc1 (centres undefined) the results were LEDGF integ inh 4.0, MBD2 DNA inh 3.9, PRMT1 inh 0.3, UHRF1 binding -1.6, ABHD5 PLIN5 PPI -4.7 and rCAG RNA binder 12.8.
For COc1cccc(CO[C@H]2C=C[C@@H](c3ccccc3)O[C@@H]2CO)c1 the results were LEDGF integ inh 2.0, MBD2 DNA inh 6.0, PRMT1 inh -0.4, UHRF1 binding 2.4 and rCAG RNA binder 5.3.
COc1ccccc1NS(=O)(=O)c1cc(N2Cc3ccccc3C2=N)ccc1N1CCOCC1 was read as LEDGF integ inh -2.3, MBD2 DNA inh 3.5, PRMT1 inh 26.5*, UHRF1 binding 5.0, ABHD5 PLIN5 PPI 7.6, rCAG RNA binder 8.6 and PRMT1 inh conf 2.4.
Nc1ccc(-c2nc3ccc(N)cc3[nH]2)cc1 was read as LEDGF integ inh -6.3, MBD2 DNA inh 0.1, PRMT1 inh 0.6, UHRF1 binding -6.8, ABHD5 PLIN5 PPI 5.5 and rCAG RNA binder 2.9.
Screening Cc1ccc(N2C(=O)C3C4C=CC(CNC(=S)N5CCN(c6ccccc6)CC5)(O4)C3C2=O)cc1 (centres undefined) returned LEDGF integ inh 2.5, MBD2 DNA inh -2.4, PRMT1 inh 43.5*, UHRF1 binding 0.2, ABHD5 PLIN5 PPI 2.2, rCAG RNA binder 3.2 and PRMT1 inh conf 43.6*.
Screening COc1ccc(NC(=O)C2C3C=CC(O3)C2C(=O)O)cc1 (centres undefined) returned LEDGF integ inh -4.0, MBD2 DNA inh 3.4, PRMT1 inh 36.0*, UHRF1 binding 1.1, ABHD5 PLIN5 PPI 2.0, rCAG RNA binder -0.8 and PRMT1 inh conf 8.5.
`Cc1ccc(/C=C2\CCCC3=C2NC(=S)NC3c2ccc(C)cc2)cc1` (centres undefined) gave LEDGF integ inh 2.5, MBD2 DNA inh 0.3, PRMT1 inh 45.2*, UHRF1 binding -1.8, ABHD5 PLIN5 PPI -5.9, rCAG RNA binder 9.5 and PRMT1 inh conf 35.3*.
Screening CN(C(=O)COC(=O)c1cc2ccccc2cc1O)c1c(N)n(Cc2ccccc2)c(=O)[nH]c1=O returned LEDGF integ inh -2.0, MBD2 DNA inh 1.4, PRMT1 inh 4.7, UHRF1 binding -0.4, ABHD5 PLIN5 PPI -5.9 and rCAG RNA binder 7.3.
`COc1cc(C(=O)N/N=C/c2ccc3c(c2)c2ccccc2n3C)ccc1O` gave LEDGF integ inh 1.0, MBD2 DNA inh -2.9, PRMT1 inh 2.4, UHRF1 binding -4.9, ABHD5 PLIN5 PPI 4.8 and rCAG RNA binder 25.1.
For CCOC(=O)c1ccc(NC(=S)N2CCSC2c2ccc(Cl)cc2)cc1 (centres undefined) the results were LEDGF integ inh -2.8, MBD2 DNA inh 1.7, PRMT1 inh 83.7*, UHRF1 binding 0.7, ABHD5 PLIN5 PPI -21.0, rCAG RNA binder -0.9 and PRMT1 inh conf -0.5.

Source: PubChem
